From the supplement of paper PMC6555819

Experiments:
Experiment in all cases: PBM binding z-score (relative to random genomic background probes); higher = stronger binding; sequences stand for … in GC…GCGATTGACAGCGTAGAATGAAGG
[1] = tested on: PPARg:RXRa DBDmut IVT, anti-RXR (DBD mutation: RXRa K156A/R161A, NR concentration 270 nM, RXRa partner concentration 90 nM)
In short: (§1)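 Each nuclear receptor dimer, without ligand, was incubated for 1 h on custom Agilent 4×180K protein-binding microarrays. Binding was detected with antibodies against each partner (one per run), and scanned fluorescence was regression-normalized. The binding z-scores are referenced to random human genomic background probes.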

[2] = tested on: PPARg:RXRa IVT, anti-PPARg (NR concentration 270 nM, RXRa partner concentration 90 nM)
In short: as §1

[3] = tested on: PPARg DBDmut:RXRa IVT, anti-PPARg (DBD mutation: PPARg1 K132A/R137A, NR concentration 270 nM, RXRa partner concentration 90 nM)
In short: as §1

[4] = tested on: PPARg DBDmut IVT, anti-PPARg (DBD mutation: PPARg1 K132A/R137A, NR concentration 270 nM)
In short: as §1

[5] = tested on: PPARg homodimer (NR concentration 180 nM)
In short: as §1

[6] = tested on: PXR:RXRa (NR concentration 270 nM, RXRa partner concentration 90 nM)
In short: as §1

[7] = tested on: PXR homodimer (NR concentration 270 nM)
In short: as §1

[8] = tested on: RARa:RXR (NR concentration 270 nM, RXRa partner concentration 90 nM)
In short: as §1

[9] = tested on: RARa homodimer (NR concentration 270 nM)
In short: as §1

[10] = tested on: RARb:RXRa (NR concentration 270 nM, RXRa partner concentration 90 nM)
In short: as §1

[11] = tested on: RARb homodimer (NR concentration 270 nM)
In short: as §1

[12] = tested on: RARg:RXRa (NR concentration 270 nM, RXRa partner concentration 90 nM)
In short: as §1

[13] = tested on: RARg homodimer (NR concentration 270 nM)
In short: as §1

[14] = tested on: RXRa DBDmut IVT, anti-RXR (DBD mutation: RXRa K156A/R161A, NR concentration 90 nM)
In short: as §1

[15] = tested on: RXRa homodimer (NR concentration 180 nM)
In short: as §1

[16] = tested on: THRa:RXRa (NR concentration 90 nM, RXRa partner concentration 90 nM)
In short: as §1

[17] = tested on: THRa homodimer (NR concentration 90 nM)
In short: as §1

[18] = tested on: VDR homodimer (NR concentration 270 nM)
In short: as §1

| Sequence | PBM binding z-score [1] | PBM binding z-score [2] | PBM binding z-score [3] | PBM binding z-score [4] | PBM binding z-score [5] | PBM binding z-score [6] | PBM binding z-score [7] | PBM binding z-score [8] | PBM binding z-score [9] | PBM binding z-score [10] | PBM binding z-score [11] | PBM binding z-score [12] | PBM binding z-score [13] | PBM binding z-score [14] | PBM binding z-score [15] | PBM binding z-score [16] | PBM binding z-score [17] | PBM binding z-score [18] |
| --- | --- | --- | --- | --- | --- | --- | --- | --- | --- | --- | --- | --- | --- | --- | --- | --- | --- | --- |
| TCGAGTAGGTTAGTCGGGGAATTCAGCCAACATA | 2.15 | 1.62 | -0.453 | -0.828 | -0.2 | -0.311 | -0.47 | -0.102 | -0.0152 | -0.105 | 0.122 | -0.408 | -0.41 | 0.0963 | -0.255 | 0.163 | -0.3 | -0.495 |
| CCAAGTAGGTTATGGGGCATTCAGGCAACGGTGA | 5.49 | 4.96 | 0.251 | 0.296 | 1.18 | -0.156 | -0.101 | 0.207 | 0.919 | 1.05 | 0.93 | 0.634 | 0.608 | 0.0857 | 0.733 | 0.508 | -0.0137 | 0.318 |
| GCTCGGAGGACAAGGTCAGCGCTTTGTCCGTAGA | 0.29 | 1.07 | -1.37 | -1.53 | 1.12 | 2.18 | -0.34 | 2.68 | -0.859 | 3.88 | 3.72 | 3.85 | 4.29 | 0.531 | 3.07 | 3.23 | 1.82 | 0.607 |
| GCTGCTAGGTCGGGTTGGTCAGCTAACGGGTACG | 0.38 | 0.339 | -1.51 | -0.0499 | -0.349 | -0.0179 | -0.16 | -0.157 | -1.16 | 1.16 | 0.957 | 0.215 | 0.167 | -0.0966 | 0.0101 | 0.409 | 0.283 | 0.431 |
| CAAACTAGATCACAGAGGTCAAAGTCCGTGCGTA | 3.96 | 4.36 | 1 | 1.1 | 4.38 | 5.76 | 2.93 | 6.13 | 2.65 | 4.05 | 4.34 | 4.96 | 4.25 | 2.41 | 5.63 | 3.64 | 1.29 | 5.11 |
| ACTTACGGGTCAACGAGGTTCTAGCACGCGTATA | 3.33 | 3.8 | 1.11 | 0.889 | 2.64 | 4.32 | 0.435 | 4.17 | 0.866 | 4.12 | 3.24 | 5.08 | 4.31 | 2.18 | 5.1 | 3.34 | 0.629 | 2.01 |
| TTACCAAGGTGAGCTGAGGTCTTTGATCCAACTC | 0.776 | 1.72 | -0.073 | -0.0335 | -0.466 | 2 | -0.613 | 2.56 | -0.713 | 1.17 | 0.568 | 0.335 | 0.384 | -0.584 | 0.322 | 4.17 | 0.8 | -0.646 |
| TGAATGAGGTTATAAGAGCAGGGAACGTTGCAAA | 1.21 | 1.65 | 0.835 | 0.627 | 0.672 | 0.661 | -0.193 | 1.39 | 0.226 | 1.29 | 0.269 | 1.47 | 0.87 | 0.547 | 1.87 | 1.66 | 0.0456 | 0.451 |
